G9a block – qHTS Assay for Inhibitors of Histone Lysine Methyltransferase G9a; Histone-lysine N-methyltransferase EHMT2 (Homo sapiens), Q96KQ7; G9a H3K9 monomethylation, AlphaScreen, 2 h; Potency, µM (doses to about 102 µM), without a hit: at the highest dose activity, negative = inhibition, hits mostly inhibitors; 8.8% of 350,000 active; AID 504332, 2011; also: % is scaled to controls: 0 for no effect and ±100 for the full control effect; nearly all actives have a fitted effect of over 75% in size
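Methyltransferase reactions run at room temperature for 2 h (20 nM enzyme, 500 nM biotin-H3K9 peptide, 20 uM SAM) after a 15 min compound preincubation; product detected by AlphaScreen beads and anti-H3K9me1 antibody.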
JMJD2A Tudor inh – qHTS Assay for Inhibitors of JMJD2A-Tudor Domain. Lysine-specific demethylase 4A (Homo sapiens), O75164. AlphaScreen JMJD2A-Tudor / H3K4me3 peptide binding. Potency, µM (top dose mostly 114 µM), inactives show top-dose activity change, negative = inhibition, most hits filed as inhibitors. 4.4% of 390,000 active. AID 504339, 2011; also: % is scaled to controls: 0 for no effect and ±100 for the full control effect; nearly all actives have a fitted effect of over 50% in size
GLS inhibitor – qHTS for Inhibitors of Glutaminase (GLS). Glutaminase kidney isoform, mitochondrial (Homo sapiens), O94925. GLS enzymatic activity, qHTS titration. Potency, µM (doses to about 45.5 µM), for inactives: top-dose activity change, negative = inhibition, hits mostly inhibitors. 0.21% of 410,000 active. AID 624170, 2012; also: % is scaled to controls: 0 for no effect and ±100 for the full control effect
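Coupled fluorescence readout: glutamate oxidase/HRP/Amplex Red detect glutamate formed by hKGA from L-glutamine (1 mM solution added). Buffer 45 mM KH2PO4 pH 8.2, 0.02% Tween-20; reads at t0 and 30 min RT.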
BAZ2B block – qHTS Assay for Inhibitors of BAZ2B; 4.4% of 360,000 active; Potency, µM (doses to about 114 µM), inactives show at the highest dose activity change, negative = inhibition, actives largely listed as inhibitors; Bromodomain adjacent to zinc finger domain protein 2B (Homo sapiens), Q9UIF8; AlphaScreen BAZ2B-H3K14Ac peptide displacement; AID 504333, 2011; also: % is scaled to controls: 0 for no effect and ±100 for the full control effect; nearly all actives have a fitted effect of over 60% in size
Target sequence (Q9UIF8 whole entry, looked up, the tested form may be a part): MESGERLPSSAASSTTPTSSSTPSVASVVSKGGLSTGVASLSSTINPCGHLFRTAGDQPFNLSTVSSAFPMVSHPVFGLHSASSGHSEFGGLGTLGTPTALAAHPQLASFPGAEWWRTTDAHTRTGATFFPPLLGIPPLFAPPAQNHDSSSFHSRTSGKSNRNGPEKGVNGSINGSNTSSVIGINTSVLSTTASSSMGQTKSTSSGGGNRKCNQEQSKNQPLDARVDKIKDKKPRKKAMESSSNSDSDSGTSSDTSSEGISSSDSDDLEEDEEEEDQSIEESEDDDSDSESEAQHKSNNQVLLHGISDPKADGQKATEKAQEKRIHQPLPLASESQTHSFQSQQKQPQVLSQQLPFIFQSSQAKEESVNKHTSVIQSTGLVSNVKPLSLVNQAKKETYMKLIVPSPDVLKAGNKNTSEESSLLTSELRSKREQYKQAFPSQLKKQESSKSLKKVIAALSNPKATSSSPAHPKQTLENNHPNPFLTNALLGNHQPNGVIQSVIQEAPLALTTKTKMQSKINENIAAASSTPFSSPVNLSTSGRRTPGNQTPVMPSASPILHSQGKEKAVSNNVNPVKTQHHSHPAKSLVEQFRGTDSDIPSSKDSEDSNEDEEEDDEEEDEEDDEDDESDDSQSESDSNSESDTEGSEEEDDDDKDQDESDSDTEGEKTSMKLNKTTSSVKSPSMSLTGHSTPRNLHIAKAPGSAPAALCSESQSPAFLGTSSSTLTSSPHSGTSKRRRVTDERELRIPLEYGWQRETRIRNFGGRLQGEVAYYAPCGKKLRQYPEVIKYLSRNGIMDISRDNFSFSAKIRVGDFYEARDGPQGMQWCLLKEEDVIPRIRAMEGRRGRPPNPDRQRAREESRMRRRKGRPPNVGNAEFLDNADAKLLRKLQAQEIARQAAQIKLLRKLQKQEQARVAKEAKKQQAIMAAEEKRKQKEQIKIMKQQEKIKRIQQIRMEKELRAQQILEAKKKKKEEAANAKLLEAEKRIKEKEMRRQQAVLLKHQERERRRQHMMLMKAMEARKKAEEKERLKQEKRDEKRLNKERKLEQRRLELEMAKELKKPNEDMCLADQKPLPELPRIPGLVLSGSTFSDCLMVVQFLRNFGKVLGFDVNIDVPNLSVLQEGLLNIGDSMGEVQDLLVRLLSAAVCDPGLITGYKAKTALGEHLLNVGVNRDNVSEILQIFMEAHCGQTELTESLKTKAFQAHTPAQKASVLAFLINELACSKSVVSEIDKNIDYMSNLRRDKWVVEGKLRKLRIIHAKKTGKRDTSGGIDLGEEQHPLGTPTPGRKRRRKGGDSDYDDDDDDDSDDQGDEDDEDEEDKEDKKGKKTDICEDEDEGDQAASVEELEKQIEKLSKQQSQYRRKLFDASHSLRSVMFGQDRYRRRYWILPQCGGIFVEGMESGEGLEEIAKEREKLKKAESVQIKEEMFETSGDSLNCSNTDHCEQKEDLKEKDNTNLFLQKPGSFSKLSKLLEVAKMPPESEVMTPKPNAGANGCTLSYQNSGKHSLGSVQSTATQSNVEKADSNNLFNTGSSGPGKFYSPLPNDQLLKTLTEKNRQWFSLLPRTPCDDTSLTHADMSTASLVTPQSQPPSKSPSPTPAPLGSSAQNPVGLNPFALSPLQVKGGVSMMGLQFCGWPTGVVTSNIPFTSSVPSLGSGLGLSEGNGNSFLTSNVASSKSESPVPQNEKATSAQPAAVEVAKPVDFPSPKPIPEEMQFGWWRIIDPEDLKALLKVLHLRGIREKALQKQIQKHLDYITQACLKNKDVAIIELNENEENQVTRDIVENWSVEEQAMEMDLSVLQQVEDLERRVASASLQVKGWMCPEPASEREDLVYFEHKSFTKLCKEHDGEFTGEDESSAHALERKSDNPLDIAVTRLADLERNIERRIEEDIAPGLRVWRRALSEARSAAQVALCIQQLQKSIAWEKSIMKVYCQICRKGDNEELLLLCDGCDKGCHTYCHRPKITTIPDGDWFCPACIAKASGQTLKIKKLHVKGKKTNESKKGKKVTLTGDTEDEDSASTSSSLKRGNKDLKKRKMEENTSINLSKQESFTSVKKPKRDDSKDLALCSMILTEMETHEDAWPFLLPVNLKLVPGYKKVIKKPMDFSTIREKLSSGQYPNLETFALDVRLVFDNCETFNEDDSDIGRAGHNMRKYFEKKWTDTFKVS
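Complex of BAZ2B and biotin-H3K14Ac (50 nM apiece) forms over 30 min at RT, then faces library compounds up to 110 uM for another 30 min; AlphaScreen beads added, 20 min dark incubation, luminescence read.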
HP1b binding inh – HTS for Inhibitors of HP1-beta Chromodomain Interactions with Methylated Histone Tails; 0.56% of 390,000 active; AlphaScreen HP1-beta / biotin-H3K9me3 peptide binding; Chromobox protein homolog 1 (Homo sapiens), P83916; AID 540317, 2011; Potency, µM (doses to about 114 µM), without a hit: at the highest dose activity change, negative = inhibition, actives largely listed as inhibitors; also: nearly all actives have a fitted effect of over 70% in size
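Compound inhibition of the preformed complex between 50 nM HP1-beta and 50 nM biotinylated H3K9me3 peptide was read by AlphaScreen. Buffer was PBS pH 7.4 with 0.01% Tween-20. Incubations ran 30 min at room temperature, with 10 ug/mL donor/acceptor beads.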
Starred values were filed as active, the others as inactive; ? = inconclusive; · = not tested or not shown; [ ] = dose if it differs, or a comment. In the library only some 10% were active in any assay of this set; here they are far more common. Calls follow the shape of the dose curve; as a rule, active = well fitted curve in the direction sought with a large enough effect; inconclusive = small, poorly fitted or top-dose-only effect, or another doubt; inactive = no such curve, though single readings can be large; an effect the other way counts as inactive or inconclusive. Potency is read from the fitted curve at half-maximal effect.

SMILES	G9a block	JMJD2A Tudor inh	GLS inhibitor	BAZ2B block	HP1b binding inh
Clc1ccc(-c2nnc(SCc3nc4ccccc4[nH]3)o2)c(Cl)c1	8.9µM*	-1%	2%	-1%	13%
C#CCOc1c(Br)cc(/C=N/O)cc1OCC	29%[59 µM]	-1%	3%	5%	27%
CC(C)(Sc1ccc(CCN(CCCCC2CCCCC2)C(=O)NC2CCCCC2)cc1)C(=O)O	79µM*	79µM*	7%	79µM*	14%
Brc1ccc(-c2cn3nc4c(nc3n2)CCCC4)cc1	?	-7%[11.4 µM]	-17%	10%	70%
COC(=O)C(Cc1ccc(O)cc1)NC(=O)Cn1cc(C)c(=O)[nH]c1=O (centres undefined)	·	-20%	5%	·	27%
CCCCNCCOc1ccccc1-c1ccccc1	?	3.5µM*	3%	?	?
O=C(Cc1cccs1)Nc1c(C(=O)Nc2ccc(F)cc2)oc2ccccc12	42%[59 µM]	-8%	6%	28%	60%
CCCNC(=O)c1cc(C2CCCN(C(=O)c3ccc(NC(C)=O)cc3)C2)on1 (centres undefined)	·	·	1%	·	·
Cc1ccc(S(=O)(=O)N2CCOCC2)cc1C(=O)NNC(=O)c1ccoc1C	10%	-1%	10%	·	20%[57 µM]
CC[C@]1(C(=O)OC)[C@H]2C(=O)N(C)C(=O)[C@H]2[C@H]2CN(C)C(=NC3CCCCC3)N21	·	-1%	-4%	·	40%
C#CCOCCOCCOCCNc1nc(N2CCN(C(=O)C([C@@H](C)O)n3cc([C@@H](N)CCCCN)nn3)CC2)nc(N2CCN(C(=O)C([C@@H](C)O)n3cc([C@@H](N)CCCCN)nn3)CC2)n1 (some centres undefined)	·	50µM*	4%	·	27%
O=c1[nH]cnc2c1ncn2[C@@H]1O[C@H](COS(=O)(=O)O)[C@@H](O)[C@H]1O	·	4%	1%	·	108%
N#CCSc1nc2c(cc1C#N)CCCC2	25µM*	9%	6%	8%	42%
COc1ccc(C(=O)Nc2ccccc2N2CCOCC2)cc1S(=O)(=O)N1CCCC1	-4%[12.7 µM]	-1%	5%	-3%	30%
CN(O)/C=C/C(=O)c1ccc(Br)cc1	20µM*	50µM*	-5%	-31%	-22%
CN1CCN(C(=O)CCC(=O)O)CC1	·	6%[11.4 µM]	-5%	-20%	68%
O=c1[nH]c(CN2CCN(c3ccc(O)cc3)CC2)nc2scc(-c3ccc(Cl)cc3)c12	3.2µM*	45µM*	-4%	?	?
O=C(CSc1n[nH]c(-c2ccncc2)n1)Nc1ccc(F)cc1	5%	-9%	-9%	-18%	28%
CC(C)(C)NC(=O)CSc1nc(-c2ccccc2)c(-c2ccccc2)[nH]1	16%[12.7 µM]	-19%	-6%	4%	32%
N=c1c2c(ncn1Cc1ccco1)Oc1cc(O)ccc1C2c1ccccc1 (centres undefined)	·	-16%	3%	-21%	42%
Cc1ccc(S(=O)(=O)N2Cc3ccccc3CC2C(=O)Nc2ccc3c(c2)OCO3)cc1 (centres undefined)	?	79µM*	0%	?	?
Cc1ccc(C)c(-c2cc(C(=O)NC3CC3)c3ccccc3n2)c1	45µM*	-24%	-22%	-25%	20%
Cc1cc(/C=C2\SC(=S)NC2=O)c(C)[nH]1	·	?	7%	45µM*	-23%
C(=N\N1CCN(C(c2ccccc2)c2ccccc2)CC1)/c1ccc2c(c1)OCO2	?	22µM*	-5%	?	?
O=C(O)c1ccccc1CC(CCc1ccccc1)C(=O)O (centres undefined)	·	10µM*	-19%	·	-9%[57 µM]
SMILES	G9a block	JMJD2A Tudor inh	GLS inhibitor	BAZ2B block	HP1b binding inh
NC(=S)NNc1cccc2cccnc12	18µM*	10µM*	?	25µM*	-16%
CCCCC(=O)Nc1ccc(C(=O)NNC(=S)NC(=O)c2ccco2)cc1	25µM*	-13%	-1%	0%	16%
CC(=O)Nc1ccc(S(=O)(=O)NNC(=S)NCC2CCCO2)cc1 (centres undefined)	32µM*	?	17%	-27%	17%
CCCOc1ccc(/C(O)=C2\C(=O)C(=O)N(CCCN(C)C)C23C(=O)N(C)c2ccccc23)cc1 (centres undefined)	45µM*	·	·	-38%	·
O=C(CSc1n[nH]c(-c2ccccc2)n1)Nc1ccc(F)cc1F	15%	-9%	1%	-17%	40%
O=C(Nc1cc(S(=O)(=O)N2CCOCC2)ccc1O)c1ccc(NS(=O)(=O)c2ccc(Cl)s2)cc1	?	-19%	21%	-9%	-19%
CC1C/C(=N/Nc2ccc([N+](=O)[O-])cc2[N+](=O)[O-])CC(C)(C)C1 (centres undefined)	10µM*	5.6µM*	-12%	10µM*	8.9µM*
CC(=O)Nc1ccc(NC(=O)CC2(CC(=O)N3CCOCC3)CCCC2)cc1	-39%	-3%	0%	-3%	13%
CC(C)N1CCc2[nH]c(=S)[nH]c(=O)c2C1	40µM*	?	-5%	16%	1%
COc1ccc(C2N=C(Nc3nc4ccccc4o3)NC3=C2C(=O)CC(C)(C)C3)cc1 (centres undefined)	·	-8%[57.1 µM]	·	·	13%[57 µM]
COc1ccc(Nc2c3c(nc4ccc(NC(=O)/C=C/c5cccc(OC)c5OC)cc24)CCCC3)cc1OC	11µM*	14µM*	2%	10µM*	?
CCN1CCN(C(=O)c2ccccc2NC(=O)c2ccc(Cl)cc2)CC1	45µM*	-14%	-8%	-8%	7%
COc1cc(OC)c2ccc(=O)oc2c1C(CC(=O)N1CCCC1)c1ccc2c(c1)OCO2 (centres undefined)	?	?	?	-24%	-35%
COc1ccccc1CNC(=O)C1CCCN(c2nc3ccccc3n3cccc23)C1 (centres undefined)	-6%[59 µM]	-18%	5%	-13%	37%
CCc1ccc(-c2nc(CN3CCCC(C(=O)N4CCN(c5cc(Cl)ccc5C)CC4)C3)c(C)o2)cc1 (centres undefined)	8.9µM*	?	-5%	10µM*	-20%
N[C@H]1CN(c2c(F)cc3c(=O)c(C(=O)O)cn(C4C[C@@H]4F)c3c2Cl)CC12CC2 (some centres undefined)	·	·	-4%	·	·
COc1cc(C2C(C(=O)c3cccs3)=C(O)C(=O)N2c2cc(C)on2)ccc1O (centres undefined)	50µM*	?	46%	?	18%
O=C(O)CNS(=O)(=O)c1cccc2nsnc12	3%[12.7 µM]	14µM*	7%	-27%	10%
